An excerpt weighted towards active compounds, which were near 11% of everything screened.
IL-1B inflam inh: inhibitors of inflammasome signaling (IL-1 beta secretion). THP-1 LPS/ATP IL-1B secretion, AlphaLISA, 16 h; stronger effect = lower value. activity change, % at 57.5 µM. hit rate 4.7% among 360,000. AID 743279; in the data active means activity change below about -50%; inconclusive means mostly about -30% to -49%
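Secreted IL-1B measured by AlphaLISA bead assay after 16 h compound exposure of THP-1 cells; compounds (final up to 57.5 uM) added 1 h before LPS (250 ng/mL) and ATP (1.25 mM) stimulation; lower signal means less secretion.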
RORg inh: ROR gamma (mouse) transcription inhibition | P51450 | Drosophila S2 Gal4-RORgamma UAS-luciferase reporter, 20 h | Potency, µM (series often up to 53.6 µM), usual class: inhibitors | hit rate 5.4% among 310,000; further: nearly all actives have a fitted effect of over 60% in size
Target sequence (P51450 whole entry, looked up, the tested form may be a part): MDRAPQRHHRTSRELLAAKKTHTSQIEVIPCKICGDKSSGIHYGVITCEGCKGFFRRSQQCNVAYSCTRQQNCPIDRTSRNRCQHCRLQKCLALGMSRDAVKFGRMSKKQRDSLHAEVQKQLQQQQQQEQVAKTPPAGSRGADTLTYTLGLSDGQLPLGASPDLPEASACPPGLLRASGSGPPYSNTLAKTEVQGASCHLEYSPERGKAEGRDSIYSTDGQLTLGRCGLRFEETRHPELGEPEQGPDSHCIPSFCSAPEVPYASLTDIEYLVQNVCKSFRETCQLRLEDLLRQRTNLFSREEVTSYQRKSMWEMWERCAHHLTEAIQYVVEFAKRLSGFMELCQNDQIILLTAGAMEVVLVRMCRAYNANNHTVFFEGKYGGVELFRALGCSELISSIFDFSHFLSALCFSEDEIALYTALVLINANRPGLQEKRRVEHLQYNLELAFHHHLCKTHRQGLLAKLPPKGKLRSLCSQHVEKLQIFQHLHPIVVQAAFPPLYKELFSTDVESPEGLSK
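Compounds are pin-transferred onto Drosophila Schneider cells expressing a copper-inducible Gal4–ROR gamma transactivation domain fusion. After 1 hr, copper sulfate is added to 700 uM final; luciferase is read 20 hr later.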
VP16 counter: counter-screen for ROR gamma inhibitors: Gal4-VP16 reporter; Drosophila S2 Gal4-VP16 UAS-luciferase, luminescence, 20 h; Potency, µM (doses to about 53.6 µM), actives largely listed as inhibitors; hit rate 3.5% among 310,000; AID 2546;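 further: Gal4-VP16 expression switched on by copper sulfate through the metallothionein promoter; nearly all actives have a fitted effect of over 50% in size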
MCF10A rerep: inducers of DNA re-replication in MCF 10A breast cells. MCF 10A DNA re-replication, Hoechst nuclear intensity, 48 h. Potency, µM (highest dose often 46.1 µM), actives largely listed as activators. hit rate 2.9% among 350,000; further: nearly all actives have a fitted effect of over 50% in size
SW480 rerep: DNA re-replication induction in SW480 cells. SW480 DNA re-replication, Hoechst DNA content imaging, 48 h. Potency, µM (titrated, usually from 46.1 µM), actives largely listed as activators. hit rate 1.8% among 340,000; further: nearly all actives have a fitted effect of over 55% in size
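Readout is total intensity of Hoechst-stained nuclei, excited at 405 nm and collected at 500-530 nm. Compound treatment lasted 48 hr at 37 C in 5% CO2 before staining.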
A number is an active result; [ ] = remark or other dose. Unless noted, the call rests on the fitted dose curve; in most records, active means well fitted curve in the direction sought with a large enough effect; inconclusive means small, poorly fitted or top-dose-only effect, or another doubt; inactive means no such curve, though single readings can be large; an effect the other way counts as inactive or inconclusive.

O=[N+]([O-])c1cccc(I)c1 was read as RORg inh inactive and VP16 counter inactive.
Clc1ccc(SCc2cc(N3CCOCC3)nc(-c3ccccn3)n2)cc1 was read as IL-1B inflam inh inactive, RORg inh 0.562µM, VP16 counter 4.47µM, MCF10A rerep inconclusive and SW480 rerep 8.2µM.
`CC(=O)Nc1ccc(OCC(O)Cn2nc(C)c(C)c2C)cc1` (configuration not stated) gave IL-1B inflam inh inactive, RORg inh inactive, VP16 counter inactive, MCF10A rerep inactive and SW480 rerep inactive.
Screening Cc1ccc2[nH]c3c(c2c1)SC(C)(C)CC3=O returned IL-1B inflam inh inactive, RORg inh inactive, VP16 counter inactive, MCF10A rerep 18.4µM and SW480 rerep inconclusive.
`S=C(Nc1ccccc1)c1nc2ccccc2s1` gave IL-1B inflam inh inactive, RORg inh 1.1µM, VP16 counter 0.71µM, MCF10A rerep inactive and SW480 rerep inactive.
`N#C/C(=N/Nc1ccc(OC(F)(F)F)cc1)C(N)=S` gave IL-1B inflam inh -63.7, RORg inh 4.47µM, VP16 counter 4.47µM, MCF10A rerep inconclusive and SW480 rerep inactive.
For CCCCCn1c(=S)[nH]c2ncccc2c1=O the results were IL-1B inflam inh inactive, RORg inh 1.1µM, VP16 counter 2.8µM, MCF10A rerep inactive and SW480 rerep inactive.
Screening COC(=O)c1ccc(NC(=O)CSC2=NCCN2)cc1 returned IL-1B inflam inh -53.4, RORg inh inactive, VP16 counter inactive, MCF10A rerep 14.6µM and SW480 rerep inconclusive.
`CCOc1cc2[nH]c(=S)n(CCN3CCC(C)CC3)c(=O)c2cc1OCC` gave IL-1B inflam inh inactive, RORg inh inactive, VP16 counter inactive, MCF10A rerep inactive and SW480 rerep inactive.
`Cn1c(CNc2ccc(Cl)cc2)nc2ccccc21` gave IL-1B inflam inh inactive, RORg inh inconclusive, VP16 counter inconclusive, MCF10A rerep inactive and SW480 rerep inactive.
`Cc1ccc(NC(=O)C(=O)NCC2CCCN2S(=O)(=O)c2cccs2)cc1C` (configuration not stated) gave IL-1B inflam inh inactive, MCF10A rerep inactive and SW480 rerep inactive.
`COC(=O)c1cc(C#N)c(N2CC(C)OC(C)C2)nc1C` (configuration not stated) gave IL-1B inflam inh inactive, RORg inh inactive, VP16 counter inactive, MCF10A rerep inactive and SW480 rerep inactive.
CO/N=C/c1c(-c2ccc(Cl)cc2)nc2cc(C)ccn12 was read as IL-1B inflam inh -52, RORg inh 8.9µM, VP16 counter inactive, MCF10A rerep inconclusive and SW480 rerep inconclusive.
`COCCNC(=O)C1C(=O)Nc2ccccc2C(=O)N1Cc1ccccc1` (configuration not stated) gave IL-1B inflam inh inactive.
`COc1ccc(N2C(=O)CC(NNC(=O)c3ccc(Br)s3)C2=O)cc1` (configuration not stated) gave IL-1B inflam inh -64, RORg inh inactive, VP16 counter inactive, MCF10A rerep inactive and SW480 rerep inactive.
CCOC(=O)C1=CNS(=O)(=O)NC1c1ccc(C(=O)OC)cc1 (configuration not stated) was read as IL-1B inflam inh inactive, MCF10A rerep inactive and SW480 rerep inactive[9.22 µM].
For COc1cc(C(=O)NC2CCN(C)CC2)ccc1Nc1ncc2c(n1)N(C1CCCCC1)CCC(=O)N2C the results were IL-1B inflam inh inactive, MCF10A rerep 0.65µM and SW480 rerep 1.5µM.
COc1cc(/C=C/C(=O)NNC(=O)c2cccc(S(=O)(=O)N(C)C)c2)cc(OC)c1OC was read as IL-1B inflam inh inactive, MCF10A rerep inactive and SW480 rerep inactive.
For CCN(CC)c1ccc(/C=N/N=C(c2ccccc2)c2ccccc2)c(O)c1 the results were IL-1B inflam inh inactive, RORg inh inconclusive, VP16 counter 20µM, MCF10A rerep inconclusive and SW480 rerep 23.1µM.
Screening CCCNC(=O)C1CC(=O)N(c2ccc(OCc3ccc(F)cc3)cc2)C1 (configuration not stated) returned IL-1B inflam inh inactive, RORg inh inactive, VP16 counter inactive, MCF10A rerep 0.65µM and SW480 rerep inactive.
`C=CCC[C@H](Cc1ccc(F)cc1)C(=O)OC[C@@H](NC(=O)[C@@H](CC=C)CC(=O)N[C@@H](CO)Cc1ccccc1)C(C)(C)C` gave IL-1B inflam inh -59.5, MCF10A rerep inactive and SW480 rerep inconclusive.
Screening O=C(CCc1ccccc1)Nc1nnc(-c2cccs2)o1 returned IL-1B inflam inh inactive, RORg inh 6.31µM, VP16 counter 10µM, MCF10A rerep inactive and SW480 rerep inactive.
O=C(NCCN1C(=O)S/C(=C\c2ccc(OC(F)F)cc2)C1=O)c1cnccn1 was read as IL-1B inflam inh inconclusive, RORg inh inactive, VP16 counter inactive, MCF10A rerep 5.8µM and SW480 rerep 5.8µM.
CC(=O)Nc1ccc(C)c(NC(=S)Nc2ccc(F)cc2)c1 was read as IL-1B inflam inh inactive, RORg inh inactive, VP16 counter inactive, MCF10A rerep inactive and SW480 rerep inactive.
For CC(=O)c1ccc(OCc2nnn(CC(=O)NS(=O)(=O)c3ccc(C)cc3)c2-c2ccccc2)cc1 the results were IL-1B inflam inh inactive.
Screening O=C(CCCN1C(=O)/C(=C/c2ccco2)SC1=S)Nc1cccc(C(=O)O)c1 returned IL-1B inflam inh inactive, RORg inh inactive, VP16 counter inactive, MCF10A rerep inactive and SW480 rerep inactive.
For O=C(CCNc1ccc(F)cc1)c1ccco1 the results were IL-1B inflam inh inactive, RORg inh 11.2µM, VP16 counter inconclusive, MCF10A rerep inconclusive and SW480 rerep inconclusive.
Screening Cc1cc2nn(-c3cccc4ccccc34)nc2cc1N returned IL-1B inflam inh inactive, RORg inh inactive, VP16 counter inactive, MCF10A rerep 20.6µM and SW480 rerep inactive.
Screening Cc1cc2ncn(CS(C)(=O)=O)c2cc1C returned IL-1B inflam inh inactive, RORg inh inactive, VP16 counter inactive, MCF10A rerep inactive and SW480 rerep inactive.
COC(=O)COc1ccc(C2NC(=O)NC(c3ccccc3)=C2C(C)=O)cc1Br (configuration not stated) was read as IL-1B inflam inh -71.2, RORg inh inactive, VP16 counter inactive, MCF10A rerep inactive and SW480 rerep inactive.
COc1ccc2[nH]c(C(=O)N3CCC(Cc4ccccc4)CC3)cc2c1 was read as IL-1B inflam inh inactive, RORg inh inactive, VP16 counter inactive, MCF10A rerep inactive and SW480 rerep inactive.
CN(C)C(=O)/C=C\c1cn(-c2ccccc2)nc1-c1ccc2c(c1)OCCO2 was read as IL-1B inflam inh inconclusive, RORg inh inconclusive, VP16 counter inactive, MCF10A rerep inactive and SW480 rerep inactive.
Screening CCOc1ccccc1-c1c2cc(O)c(=O)cc-2oc2cc(O)c(O)cc12 returned IL-1B inflam inh inactive, RORg inh inconclusive, VP16 counter 17.8µM, MCF10A rerep inactive and SW480 rerep inconclusive.
For O=C(O)c1ccc(Cl)c(S(=O)(=O)Nc2ccccc2Cc2ccccc2)c1 the results were IL-1B inflam inh inactive, RORg inh inactive, VP16 counter inactive, MCF10A rerep inactive and SW480 rerep inactive.
For NC[C@@H]1O[C@H](c2ccccc2)Cc2c1ccc(O)c2O the results were RORg inh 28.2µM and VP16 counter 25.1µM.
